One test has as its target Albumin (Bos taurus) (UniProt P02769). The experiment in a line: bovine serum albumin binders on microarray, profiling panel, artefact control for SMM control protein annotation, biochemical, small-molecule microarray, Alexa647 label, 635/667 nm fluorescence (AID 1118).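 Also: score merges 667 nm emission intensity and signal-to-noise per printed compound spot.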 The settings on record: BSA-A647 binding, fluorescence 635 nm, higher = more signal.
Test [1] in a line: small-molecule microarray binders of probe aXIP, primary screen, biochemical, NeuroSMM set, 635/667 nm fluorescence (AID 1119).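 Also: probe is the protein aXip251-270 applied at 1 µg/mL to compound-printed slides; binding of probe to printed compounds measured as 667 nm fluorescence plus signal to noise.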 The settings on record: higher = more signal, called active from +8 up or from −8 down.
The nature of test [2]: small-molecule binders of probe aNOTCH3, primary screen, biochemical, small-molecule microarray, 635/667 nm fluorescence (AID 1120).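 Also: probe is a biotin-tagged antibody raised against NOTCH3 rather than NOTCH3 protein; score merges spot fluorescence near 667 nm with spot signal to noise.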 As to conditions: higher = more signal.
The nature of test [3]: small-molecule binders of probe aNOTCH2, primary screen, biochemical, small-molecule microarray, 635/667 nm fluorescence (AID 1121).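 Also: score merges feature fluorescence read at 667 nm with its signal to noise.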 The settings on record: higher = more signal.
Test [4] addresses Carbonic anhydrase 2 (Homo sapiens) (UniProt P00918). Nature of the test: CAII small-molecule binders, profiling panel, biochemical, small-molecule microarray, Alexa647-labelled CAII (AID 1122). As to conditions: CAII-A647 binding fluorescence, higher = more signal.
A short description of test [5]: COS7 lysate on small-molecule microarray, probe aHis, 635 nm (AID 1123).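 Also: z-score combines 667nm fluorescence intensity with signal-to-noise per printed compound spot.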 As to conditions: COS7 cell lysate, fluorescence, higher = more signal.
Test [6] can be described thus: compound binding in COS7 lysate, probe aLAP1, primary screen, cell lysate, small-molecule microarray (AID 1124).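 Also: lysate comes from COS7 cells expressing LAP1 and is applied at 0.3 µg/mL; score merges spot fluorescence near 667 nm with signal-to-noise over triplicate slides.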 As to conditions: probe aLAP1, fluorescence, higher = more signal.
The next test deals with Sam68 (KHDRBS1). Nature of the test: Sam68 small-molecule binders, primary screen, biochemical, small-molecule microarray, 635 nm fluorescence (AID 1125).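 Also: score merges 667 nm channel intensity with signal to noise over triplicate slides.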 As to conditions: small-molecule microarray binding, higher = more signal.
For test [7], the system named is Chordin-like protein 2 (CHRDL2). The experiment in a line: CHRDL2 small-molecule binders, primary screen, biochemical, small-molecule microarray, 635 nm fluorescence (AID 1126).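 Also: printed compound slides probed with Chrdl2 protein at 4 µg/mL for 1 h at 4 C; score merges 667 nm emission intensity with signal to noise over three replicate slides.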 As to conditions: small-molecule microarray binding, fluorescence 635 nm; higher = more signal.
Test [8] addresses Concanavalin-A (Canavalia ensiformis) (UniProt P02866). Nature of the test: ConA small-molecule binders, primary screen, artefact control for SMM control protein annotation, biochemical, small-molecule microarray, Alexa647 label, 635 nm (AID 1127).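 Also: z combines 667 nm emission intensity with signal-to-noise across three replicate slides.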 As to conditions: ConA-A647 binding fluorescence, higher = more signal.

SMILES strings stand for the structures. Calls of active or inactive are those of the source.

Albumin (Bos taurus), sequence (P02769 whole entry, looked up): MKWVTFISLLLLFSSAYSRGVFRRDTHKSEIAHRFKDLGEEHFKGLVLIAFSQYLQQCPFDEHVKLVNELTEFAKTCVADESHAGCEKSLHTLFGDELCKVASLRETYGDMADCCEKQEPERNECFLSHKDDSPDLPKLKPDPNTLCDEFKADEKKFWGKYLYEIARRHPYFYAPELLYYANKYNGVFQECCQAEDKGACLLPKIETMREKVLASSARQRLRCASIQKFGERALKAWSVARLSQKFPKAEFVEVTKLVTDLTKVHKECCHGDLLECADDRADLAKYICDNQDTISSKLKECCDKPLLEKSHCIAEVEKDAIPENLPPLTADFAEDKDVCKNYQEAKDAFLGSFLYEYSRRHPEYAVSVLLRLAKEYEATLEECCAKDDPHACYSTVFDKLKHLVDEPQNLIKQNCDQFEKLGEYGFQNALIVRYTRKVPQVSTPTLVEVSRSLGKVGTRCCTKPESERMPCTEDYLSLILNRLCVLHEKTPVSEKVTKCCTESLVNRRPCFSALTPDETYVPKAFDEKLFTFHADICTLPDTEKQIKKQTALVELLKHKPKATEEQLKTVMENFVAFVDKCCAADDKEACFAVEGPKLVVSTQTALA
Concanavalin-A (Canavalia ensiformis), sequence (P02866 whole entry, looked up): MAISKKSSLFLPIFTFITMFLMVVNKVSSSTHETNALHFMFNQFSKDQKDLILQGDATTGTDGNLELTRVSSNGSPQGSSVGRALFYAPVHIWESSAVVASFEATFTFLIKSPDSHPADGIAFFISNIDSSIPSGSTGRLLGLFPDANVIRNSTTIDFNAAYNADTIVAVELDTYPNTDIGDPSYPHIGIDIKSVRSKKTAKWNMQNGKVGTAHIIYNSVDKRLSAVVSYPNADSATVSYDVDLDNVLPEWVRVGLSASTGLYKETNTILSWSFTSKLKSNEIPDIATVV

As to `C=CCC(OC(C)=O)[C@@H]1[C@@H](N(Cc2cccc3ccccc23)C(=O)c2ccc(C)cc2)c2cc(OCCCO)ccc2N1C(=O)c1ccc2ccccc2n1` (stereo not given in full), the composite z-score in the test with Albumin (Bos taurus) is 0.526; in test [2], 0.366; in test [3] it was 0.0239; in test [4], 0.246; in test [5], 0.72; in test [6], 0.158. Moreover, the composite z-score in the test with Sam68 (KHDRBS1) is 0.478; in test [7], 0.618; in test [8], -0.202. In addition, the composite Z-score in test [1] was -0.104 (inactive).
On to `CCOC(=O)C[C@H]1[C@H](OC(=O)c2cc3ccccc3oc2=O)[C@@H](NC(=O)C2CCCCC2)c2cc(OCCCO)ccc2N1C(=O)Cc1ccc(OC)cc1`, for which the composite z-score is 0.259 with Albumin (Bos taurus); 1.41 in test [2]; -0.0111 in test [3]; 0.51 in test [4]; 0.988 in [5]; 0.319 in [6]. Also, the composite z-score in the test with Sam68 (KHDRBS1) is 0.736; in test [7], 0.328; in test [8] it was -0.146. Also, in test [1], the composite Z-score was 0.127 (inactive).
As to `COc1ccc([Si](C)(C)[C@H]2[C@H](CCO)O[C@@]3(C(=O)N(Cc4ccccc4)c4ccc(N(C=O)c5ccccc5)cc43)[C@@H]2C)cc1`, the composite z-score with Albumin (Bos taurus) was 0.717; in test [2], 0.0576; in test [3] it was -0.0984; in test [4] it was 0.189; in [5], 0.929; in test [6] it was 0.0964. Further, the results for the composite z-score (in the test on Sam68 (KHDRBS1); in test [7]; in test [8]) were 0.936, -0.0384 and 1.02, respectively. Moreover, the composite Z-score in [1] is -0.328 (inactive).
As for `CN(C)C(=O)[C@@]1(CCS(=O)(=O)c2ccccc2)N=C(c2ccc(OCCCO)cc2)O[C@H]1c1ccccc1N=[N+]=[N-]`, the composite z-score is 0.856 in the test with Albumin (Bos taurus); 0.488 in test [2]; -0.112 in test [3]; 0.669 in test [4]; 2.13 in test [5]; 0.521 in [6]. In addition, the composite z-score was 1.29 in the test on Sam68 (KHDRBS1), -0.0717 in test [7] and 0.972 in [8]. Besides, in test [1], the composite Z-score was -0.288 (inactive).
Turning to `O=C1N(Cc2ccccc2)c2ccccc2[C@H]2OC(c3ccc(OCCCO)cc3)=N[C@@]12Cc1ccccc1`, the composite z-score is -0.465 in the test with Albumin (Bos taurus); 0.0271 in [2]; -0.131 in [3]; 0.606 in test [4]; 2.42 in test [5]; 1.1 in test [6]. The composite z-score in the test with Sam68 (KHDRBS1) came to 1.3; in test [7] it was 0.41; in [8], 1.06. Also, the composite Z-score in [1] is 1.19 (inactive).
Turning to `COC(=O)[C@@]1(Cc2ccc(OC)cc2)[C@H]2c3cc(C(=O)N4CCCC4)n(CCc4ccc(OC)c(Br)c4)c3C[C@H]2CN1C(=O)c1ccccc1`, the composite z-score amounted to 1.01 in the test with Albumin (Bos taurus); 0.0305 in test [2]; 0.162 in [3]; 0.895 in [4]; 2.78 in test [5]; 1.11 in test [6]. The values for the composite z-score (in the test with Sam68 (KHDRBS1); in test [7]; in [8]) were 0.251, 0.257 and -0.234, respectively. In addition, the composite Z-score in [1] was -0.004 (inactive).
In the case of `CCC[C@@H]1C=C(C(=O)OCC)[C@H](c2ccccc2)N1S(=O)(=O)c1ccc(C)cc1`, the composite z-score in the test with Albumin (Bos taurus) was 0.854; in test [2], 0.341; in test [3], 0.273; in test [4] it was 0.214; in test [5], -0.0844; in test [6], 1.29. For the same compound, the composite z-score with Sam68 (KHDRBS1) came to 1.3; in test [7], 0.0538; in test [8], 1.11. Also, in test [1], the composite Z-score is 0.142 (inactive).
As for `O=C1C2C=CC(C(O)C(c3ccccc3)c3ccccc3)N(Nc3ccccc3)C2C(=O)N1c1ccccc1` (stereo not given), the composite z-score with Albumin (Bos taurus) is 0.876; in [2] it was 0.278; in test [3], -0.0633; in test [4], 0.619; in [5] it was 2.17; in test [6], 0.0595. In addition, the composite z-score was 1.3 in the test with Sam68 (KHDRBS1), -0.236 in [7] and 0.942 in test [8]. Besides, the composite Z-score in test [1] was 0.312 (inactive).
With `C=CCNC(=O)[C@H]1[C@@H]2C(=O)O[C@@H](c3ccccc3)[C@@H](c3ccccc3)N2[C@@H](c2ccccc2OCCO)[C@]12C(=O)N(C(=O)OCCOC)c1ccccc12`, the composite z-score was 0.813 with Albumin (Bos taurus); -0.161 in [2]; -0.153 in test [3]; 0.567 in test [4]; 1.96 in [5]; 0.883 in test [6]. Besides, the composite z-score in the test with Sam68 (KHDRBS1) turned out to be 1.21; in test [7], 0.414; in [8] it was 1.13. In addition, in [1], the composite Z-score is -0.104 (inactive).
For the compound `COCCOC(=O)N1C(=O)[C@@]2(c3cc(C#CC4(O)CCCCCC4)ccc31)[C@H](c1ccc(OCCO)cc1)N1[C@H](c3ccccc3)[C@H](c3ccccc3)OC(=O)[C@H]1[C@@H]2C(N)=O`, the composite z-score with Albumin (Bos taurus) is 0.119; in test [2], 0.0876; in test [3] it was -0.0907; in [4], 0.3; in test [5] it was 0.615; in test [6], 0.519. Besides, the composite z-score in the test on Sam68 (KHDRBS1) worked out at 1.3; in test [7], 0.986; in [8], 1.17. The composite Z-score in [1] was 0.189 (inactive).
Consider `CC(C)CNC(=O)[C@@]1(C)c2ccccc2C(=O)N(Cc2cc(F)cc(C(F)(F)F)c2)[C@H]1c1ccc(CO)cc1`, for which the composite z-score in the test with Albumin (Bos taurus) is 0.621; in [2] it was -0.0044; in test [3], -0.046; in test [4], 0.284; in test [5], 1.2; in test [6] it was 0.615. The composite z-score was determined as 1.17 in the test on Sam68 (KHDRBS1), 0.443 in test [7] and 0.771 in test [8]. For the same compound, the composite Z-score in test [1] is -0.17 (inactive).
Consider `C=CCC(OC(C)=O)[C@@H]1[C@@H](N(Cc2ccc(-c3cccc(C(F)(F)F)c3)o2)C(=O)c2cccc3ccccc23)c2cc(OCCCO)ccc2N1C(=O)c1ccc2ccccc2c1` (stereo not given in full), for which the composite z-score with Albumin (Bos taurus) was -0.119; in test [2] it was 0.147; in [3], -0.12; in [4], 0.0138; in test [5] it was 0.289; in test [6], -0.278. Further, the composite z-score is -0.351 in the test with Sam68 (KHDRBS1), 0.31 in test [7] and -0.0957 in test [8]. Further, the composite Z-score in test [1] was 0.115 (inactive).
Regarding `Cc1c(-c2ccc(-c3ccc(Cl)c(Cl)c3)o2)nc(-c2ccccc2)c2c1CO[Si]2(C(C)C)C(C)C`, the composite z-score with Albumin (Bos taurus) was 0.734; in test [2], -0.122; in test [3] it was -0.148; in test [4] it was 0.181; in [5] it was 0.356; in test [6], -0.213. The results for the composite z-score (with Sam68 (KHDRBS1); in [7]; in [8]) were 0.295, -0.18 and 0.248, respectively. Further, the composite Z-score in test [1] is -0.0877 (inactive).
Consider `CC(C)C[C@@H]1NC(=O)C([C@@H](C)OCc2ccccc2)NC(=O)[C@@]23C(=O)N[C@@H](Cc4ccccc4)C2[C@H](C)[C@@]2(C)O[C@H]2C3/C=C/CC/C=C/CNC1=O` (stereo not given in full), for which the composite z-score with Albumin (Bos taurus) is 0.438; in [2] it was -0.0647; in test [3], -0.128; in test [4] it was 0.469; in test [5], 0.73; in test [6] it was 0.184. The results for the composite z-score (with Sam68 (KHDRBS1); in test [7]; in [8]) were 1.34, 0.554 and 0.329, respectively. In addition, in test [1], the composite Z-score was -0.0807 (inactive).
Take `CCCCC(=C=CC[C@@H](O)c1ccc(OCCO)cc1)C[C@@H](O)c1ccccn1`: the composite z-score in the test with Albumin (Bos taurus) was 0.681; in [2], 0.0557; in test [3], -0.0785; in test [4] it was 0.326; in [5] it was -0.0207; in test [6] it was 0.209. Further, the composite z-score stood at 1.15 in the test on Sam68 (KHDRBS1), 0.102 in [7] and 0.223 in [8]. In addition, the composite Z-score in [1] is 0.111 (inactive).
For `CC1(C)OC[C@@]23C=C(Br)[C@@H](C[C@H]12)[C@@]1(CO1)C3=O`, the composite z-score was -0.172 in the test with Albumin (Bos taurus); 0.0824 in [2]; -0.189 in test [3]; -0.0169 in test [4]; -0.0842 in [5]; -0.0515 in test [6]. In addition, the values for the composite z-score (in the test with Sam68 (KHDRBS1); in [7]; in test [8]) were 0.107, 0.467 and 0.262, respectively. Moreover, the composite Z-score in test [1] was 0.0315 (inactive).
